This passage reports Potency and outcome results from PubChem BioAssay (Tox21).

Experiment [1] can be described thus: qHTS assay to identify small molecule antagonists of the androgen receptor (AR) signaling pathway using the MDA cell line in the presence of 0.5 nM R1881 - cell viability counter screen (AID 1259242). Also: nearly all actives have a fitted effect of over 45% in size. A digest of the protocol:
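qHTS format. MDA-kb2 (MMTV-luc, AR/GR responsive) + cpd + 0.5 nM R1881 final, 16 hr 37C/0% CO2 → CellTiter-Fluor 30 min → fluorescence intensity.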
In general terms: Quantitative high-throughput screening tests each substance at several concentrations.

Experiment [2] concerns the target Androgen receptor (Homo sapiens) (UniProt P10275). In words: qHTS assay to identify small molecule antagonists of the androgen receptor (AR) signaling pathway using the MDA cell line in the presence of 0.5 nM R1881 (AID 1259243). Also: nearly all actives have a fitted effect of over 50% in size. A digest of the protocol: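 Antagonist mode quantitative HTS in MDA-kb2 MMTV-luciferase cells, agonist R1881 at 0.5 nM final, 16 hr exposure at 37C and 0% CO2, luminescent detection.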

In experiment [3] the target is Estrogen receptor (Homo sapiens) (UniProt P03372). In words: qHTS assay to identify small molecule antagonists of the estrogen receptor alpha (ER-alpha) signaling pathway using the BG1 cell line in the presence of 0.1 nM 17-beta-estradiol (AID 1259244). Also: nearly all actives have a fitted effect of over 50% in size. The method in brief: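 Reporter is a stably transfected luciferase under four estrogen responsive elements in VM7Luc4E2 cells expressing native full-length ER-alpha; inhibition of 0.1 nM (final) 17beta-estradiol-driven signal over 22 h is read by luminescence.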
Estrogen receptor (Homo sapiens), sequence (P03372 whole entry, looked up): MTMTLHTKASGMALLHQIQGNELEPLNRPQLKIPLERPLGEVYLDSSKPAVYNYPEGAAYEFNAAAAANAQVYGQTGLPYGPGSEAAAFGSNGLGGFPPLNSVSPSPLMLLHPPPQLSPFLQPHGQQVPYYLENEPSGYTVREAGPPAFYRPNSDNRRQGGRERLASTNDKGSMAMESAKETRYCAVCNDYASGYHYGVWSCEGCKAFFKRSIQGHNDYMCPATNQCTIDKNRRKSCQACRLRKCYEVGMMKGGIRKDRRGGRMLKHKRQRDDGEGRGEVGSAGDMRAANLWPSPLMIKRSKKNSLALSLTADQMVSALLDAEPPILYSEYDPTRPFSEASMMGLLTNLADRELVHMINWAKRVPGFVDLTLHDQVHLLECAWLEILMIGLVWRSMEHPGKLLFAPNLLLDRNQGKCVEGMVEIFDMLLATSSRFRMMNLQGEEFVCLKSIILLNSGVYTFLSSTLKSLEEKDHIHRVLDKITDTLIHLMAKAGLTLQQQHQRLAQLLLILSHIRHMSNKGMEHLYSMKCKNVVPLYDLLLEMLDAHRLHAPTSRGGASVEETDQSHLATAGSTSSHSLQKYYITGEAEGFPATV

Experiment [4] can be described thus: qHTS assay to identify small molecule HDAC inhibitors (AID 1259364).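 Also: wild-type HCT-116 cells with endogenous class I/II HDAC activity; top concentration of the series differs between compounds; nearly all actives have a fitted effect of over 45% in size.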 The method in brief: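 Quantitative high-throughput format: overnight-seeded HCT-116 cells got compounds for 2 hr at 37C; HDAC-Glo I/II reagent added, 30 min RT, luminescence measured.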
Experiment [5] in a line: qHTS assay to identify small molecule HDAC inhibitors - cell viability counter screen (AID 1259365). Also: series mostly up to about 92 µM; nearly all actives have a fitted effect of over 50% in size. The method in brief: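 CellTiter-Glo luminescence (30 min, room temperature) reported viability after a 2 h compound exposure at 37 C. Cells: wild-type HCT-116, 1,500 per well, seeded the night before.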
The nature of experiment [6]: qHTS assay to identify small molecule agonists of the sonic hedgehog signaling (Shh) pathway - cell viability counter screen (AID 1259366). Also: nearly all actives have a fitted effect of over 50% in size. A digest of the protocol: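 Cytotoxicity counter screen: CellTiter-Fluor reagent added after 23 h compound exposure, then 1 h at 37C and fluorescence read. Cells were 3T3 Gli1-Luc, seeded 2,000 per well and dosed 4 h post-plating.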

A short description of experiment [7]: qHTS assay to identify small molecule antagonists of the sonic hedgehog signaling (Shh) pathway - cell viability counter screen (AID 1259367). Also: nearly all actives have a fitted effect of over 55% in size. A digest of the protocol: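 Tox21 library chemicals were tested on a Gli1-Luc NIH/3T3 clone (2,000 cells/well) stimulated by conditioned medium; viability was quantified as fluorescence from CellTiter-Fluor reagent added at 23 hr.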

Experiment [8] in a line: qHTS assay to identify small molecule agonists of the sonic hedgehog signaling (Shh) pathway (AID 1259368; calls by dose curve;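 also: NIH/3T3-derived 3T3Gli1-Luc cells carrying a stable Gli1-driven firefly luciferase reporter; series mostly up to about 92 µM; nearly all actives have a fitted effect of over 15% in size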). A digest of the protocol:
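Quantitative high-throughput format using a Gli1-driven firefly luciferase reporter line derived from NIH/3T3 cells. After a 24 hr compound treatment at 37 C and 5% CO2, luminescence reported Gli1 response element activity.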

A short description of experiment [9]: qHTS assay to identify small molecule antagonists of the sonic hedgehog signaling (Shh) pathway (AID 1259369; calls by dose curve; also: nearly all actives have a fitted effect of over 45% in size; also: potency is read from the fitted curve at half-maximal effect). A digest of the protocol:
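Stable Gli1-Luc reporter NIH/3T3 clone; quantitative HTS in stimulated mode with conditioned medium. Luminescence measured after 24hr compound treatment at 37 C.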

Experiment [10] can be described thus: qHTS assay to identify small molecule agonists of the androgen receptor (AR) signaling pathway in the presence of an antagonist - cell viability counter screen (AID 1259379).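 Also: MDA-kb2 human breast cancer cells carrying an MMTV luciferase reporter; series mostly up to about 92 µM; nearly all actives have a fitted effect of over 25% in size.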 The method in brief:
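Nilutamide-containing (3.0uM final) MDA-kb2 cultures, 3,000 cells/well, were treated with compounds across 15 concentrations. After 16 hr at 37C with no CO2, cell viability was determined by CellTiter-Fluor fluorescence in the luciferase assay wells.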

Experiment [11] is described as follows: qHTS assay to identify small molecule agonists of the estrogen receptor beta (ER-beta) signaling pathway - cell viability counter screen (AID 1259380). Also: nearly all actives have a fitted effect of over 30% in size. The method in brief: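 Steps: plate ER-beta-UAS-bla HEK293T cells, rest 6 hr; add compounds in DMSO; incubate 16 hr at 37C, 5% CO2; add FRET substrate 2 hr; add CellTiter-Glo, wait 30 min at room temperature; read luminescence.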

Experiment [12] deals with Androgen receptor (Homo sapiens) (UniProt P10275). The experiment is described as follows: qHTS assay to identify small molecule agonists of the androgen receptor (AR) signaling pathway in the presence of an antagonist (AID 1259381; calls by dose curve; also: nearly all actives have a fitted effect of over 15% in size). The method in brief: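 Reporter-gene luminescence from MDA-kb2 cells exposed 16hr at 37C (0% CO2) to 15-point compound titrations with 3.0uM final nilutamide as AR antagonist.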
Androgen receptor (Homo sapiens), sequence (P10275 whole entry, looked up): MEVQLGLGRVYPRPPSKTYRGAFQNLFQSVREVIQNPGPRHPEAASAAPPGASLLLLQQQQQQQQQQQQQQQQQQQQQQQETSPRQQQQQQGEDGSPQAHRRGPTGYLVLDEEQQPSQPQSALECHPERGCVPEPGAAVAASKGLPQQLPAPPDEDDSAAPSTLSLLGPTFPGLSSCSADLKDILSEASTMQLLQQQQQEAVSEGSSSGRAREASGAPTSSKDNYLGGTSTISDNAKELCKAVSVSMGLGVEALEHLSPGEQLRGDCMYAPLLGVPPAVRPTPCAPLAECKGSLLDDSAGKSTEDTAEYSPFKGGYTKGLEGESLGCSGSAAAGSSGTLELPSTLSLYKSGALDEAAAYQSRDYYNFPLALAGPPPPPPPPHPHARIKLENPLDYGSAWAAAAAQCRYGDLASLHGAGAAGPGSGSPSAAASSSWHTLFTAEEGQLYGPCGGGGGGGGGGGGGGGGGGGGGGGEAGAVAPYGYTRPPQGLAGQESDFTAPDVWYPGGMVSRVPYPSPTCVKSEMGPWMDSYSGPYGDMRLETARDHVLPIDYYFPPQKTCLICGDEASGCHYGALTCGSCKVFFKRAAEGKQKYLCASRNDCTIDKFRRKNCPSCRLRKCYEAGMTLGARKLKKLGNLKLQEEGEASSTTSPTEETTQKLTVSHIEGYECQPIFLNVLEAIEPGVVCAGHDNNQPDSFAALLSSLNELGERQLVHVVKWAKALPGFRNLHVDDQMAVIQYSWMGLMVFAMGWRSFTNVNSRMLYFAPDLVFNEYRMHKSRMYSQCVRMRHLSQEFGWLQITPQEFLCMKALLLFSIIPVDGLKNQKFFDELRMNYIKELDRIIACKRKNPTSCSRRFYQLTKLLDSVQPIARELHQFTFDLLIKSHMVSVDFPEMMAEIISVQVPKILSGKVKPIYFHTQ

The nature of experiment [13]: qHTS assay to identify small molecule antagonists of the estrogen receptor beta (ER-beta) signaling pathway - cell viability counter screen (AID 1259382). Also: series mostly up to about 92 µM; nearly all actives have a fitted effect of over 55% in size. The method in brief: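 Viability is scored by CellTiter-Glo luminescence (30 min, room temperature) in ER-beta-UAS-bla HEK293T wells already read for reporter fluorescence. Compound exposure lasts 16 hr at 37C alongside 1nM 17-beta-estradiol in charcoal-stripped serum medium.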

The target of experiment [14] is Estrogen receptor (Homo sapiens) (UniProt P03372). The experiment is described as follows: qHTS assay to identify small molecule agonists of the estrogen receptor alpha (ER-alpha) signaling pathway in the presence of an antagonist (AID 1259383; calls by dose curve; also: top concentration of the series differs between compounds; nearly all actives have a fitted effect of over 15% in size). The method in brief: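 Readout was ERE-driven luciferase luminescence in VM7Luc4E2 cells, which express full-length ER-alpha endogenously. Compounds were tested at 15 concentrations for 22hr alongside 10.0nM ICI-182,780 (final concentration).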

Experiment [15] can be described thus: qHTS assay to identify small molecule agonists or antagonists of the thyroid stimulating hormone receptor (TSHR) signaling pathway - wild type cell line counter screen (AID 1259384; calls by dose curve). A digest of the protocol: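 Wild-type Hek293 cells, 800/well, 18 h at 37C, then compound with Ro20-1724 for 30 min RT. cAMP by HTRF (cAMP-d2/anti-cAMP cryptate), 1 h RT, fluorescence read. 15 concentrations, triplicates.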

The target in experiment [16] is Thyrotropin receptor (Homo sapiens) (UniProt P16473). In words: qHTS assay to identify small molecule antagonists of the thyroid stimulating hormone receptor (TSHR) signaling pathway (AID 1259385; calls by dose curve; also: nearly all actives have a fitted effect of over 20% in size). The method in brief:
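TSHR-HEK293 cells (800/well) plated 18 h, then compounds with Ro20-1724 and TSH at 1.5 ng/mL final, 30 min at room temperature. cAMP quantified by HTRF (cAMP-d2/anti-cAMP-cryptate, 1 h); 15 concentrations in triplicate.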

The nature of experiment [17]: qHTS assay to identify small molecule antagonists of the estrogen receptor alpha (ER-alpha) signaling pathway using the BG1 cell line in the presence of 0.1 nM 17-beta-estradiol - cell viability counter screen (AID 1259241). Also: nearly all actives have a fitted effect of over 40% in size. The method in brief:
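Cytotoxicity counter-screen: live-cell protease activity measured by fluorescence (30 min reagent step) in the same wells. Cells were VM7Luc4E2 with endogenous ER-alpha and ERE-driven luciferase, treated 22 hr at 37C alongside 0.1 nM 17beta-estradiol final.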

A short description of experiment [18]: qHTS assay to identify small molecule phospholipidosis (PLD) inducers (AID 1259344; active = well fitted curve in the direction sought with a large enough effect; an effect the other way counts as inactive or inconclusive). The method in brief:
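Image-based: LipidTOX Red pit count/intensity per well and per cell; HepG2, 24 h compound at 37 C, PFA fixation, Hoechst counterstain.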

Experiment [19] deals with Estrogen receptor beta (Homo sapiens) (UniProt Q92731). The experiment is described as follows: qHTS assay to identify small molecule agonists of the estrogen receptor beta (ER-beta) signaling pathway (AID 1259377; active = well fitted activation curve with a large enough effect in the signal ratio in the repeat runs, not every such curve was filed as active; the % refers to the signal ratio). A digest of the protocol: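 Ratiometric beta-lactamase FRET read-out came after 2 h substrate loading at room temperature. It followed 16 h compound treatment at 37C of GripTite HEK293T cells carrying a UAS-bla reporter, plated in 2% charcoal-stripped FBS medium.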
Estrogen receptor beta (Homo sapiens), sequence (Q92731 whole entry, looked up): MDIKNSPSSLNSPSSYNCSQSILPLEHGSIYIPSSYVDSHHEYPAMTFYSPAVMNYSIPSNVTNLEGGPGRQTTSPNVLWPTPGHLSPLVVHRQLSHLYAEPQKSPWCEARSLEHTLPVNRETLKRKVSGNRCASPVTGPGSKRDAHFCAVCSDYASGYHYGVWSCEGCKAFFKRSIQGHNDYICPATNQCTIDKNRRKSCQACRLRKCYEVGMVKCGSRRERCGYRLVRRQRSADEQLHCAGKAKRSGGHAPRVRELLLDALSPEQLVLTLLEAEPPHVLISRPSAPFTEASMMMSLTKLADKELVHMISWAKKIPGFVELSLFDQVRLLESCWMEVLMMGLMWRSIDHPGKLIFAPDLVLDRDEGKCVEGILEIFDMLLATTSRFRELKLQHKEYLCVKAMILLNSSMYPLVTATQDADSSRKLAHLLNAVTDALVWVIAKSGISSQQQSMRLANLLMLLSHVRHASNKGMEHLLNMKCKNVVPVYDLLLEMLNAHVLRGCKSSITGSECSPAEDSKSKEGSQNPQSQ

Experiment [20] has the same target. The experiment is described as follows: qHTS assay to identify small molecule antagonists of the estrogen receptor beta (ER-beta) signaling pathway (AID 1259378; active = well fitted inhibition curve with a large enough effect in the signal ratio in the repeat runs, not every such curve was filed as active; the % refers to the signal ratio). A digest of the protocol:
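ER-beta-UAS-bla HEK293T cells in 2% charcoal-stripped FBS medium treated with compound plus 1nM final 17-beta-estradiol for 16 hr at 37C. Beta-lactamase reporter read by FRET substrate fluorescence after 2 hours at room temperature.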

Inconclusive results are not listed. Active and inactive are the calls of the source. Unless noted, calls follow the shape of the dose curve; as a rule, active = well fitted curve in the direction sought with a large enough effect in the repeat runs; inconclusive = weak or mixed curves; inactive = no such curve, though single readings can be large; an effect the other way counts as inactive or inconclusive.

Thyrotropin receptor (Homo sapiens), sequence (P16473 whole entry, looked up): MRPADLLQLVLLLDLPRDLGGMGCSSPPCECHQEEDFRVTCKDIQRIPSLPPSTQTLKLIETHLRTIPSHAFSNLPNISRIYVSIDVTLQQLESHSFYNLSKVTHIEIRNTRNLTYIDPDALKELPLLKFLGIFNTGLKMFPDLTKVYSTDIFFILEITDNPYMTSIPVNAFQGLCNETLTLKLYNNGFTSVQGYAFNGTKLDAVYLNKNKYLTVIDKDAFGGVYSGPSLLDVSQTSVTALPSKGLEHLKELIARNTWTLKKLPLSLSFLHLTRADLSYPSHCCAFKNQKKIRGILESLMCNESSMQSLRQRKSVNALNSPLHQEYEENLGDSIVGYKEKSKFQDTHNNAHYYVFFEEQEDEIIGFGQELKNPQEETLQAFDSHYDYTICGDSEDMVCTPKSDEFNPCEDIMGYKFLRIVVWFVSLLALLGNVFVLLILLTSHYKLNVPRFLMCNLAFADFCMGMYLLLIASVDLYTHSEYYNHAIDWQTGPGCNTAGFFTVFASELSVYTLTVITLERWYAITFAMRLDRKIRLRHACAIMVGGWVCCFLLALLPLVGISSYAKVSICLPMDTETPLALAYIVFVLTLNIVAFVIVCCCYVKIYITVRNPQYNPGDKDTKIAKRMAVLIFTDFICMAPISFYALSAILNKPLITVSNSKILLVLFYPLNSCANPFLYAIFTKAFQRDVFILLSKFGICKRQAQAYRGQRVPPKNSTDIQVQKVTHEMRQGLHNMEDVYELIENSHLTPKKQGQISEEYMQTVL

On to `O=C(Cl)OCCOCCOC(=O)Cl`, for which the Potency entry in [1], in [2], in experiment [3], in experiment [4], in [5] and in experiment [6] was “inactive” throughout. Besides, the Potency result in [7], in experiment [8], in experiment [9], in experiment [10], in experiment [11] and in [12] was “inactive” each time. Also, the Potency result in experiment [13], in [14] and in experiment [16] was “inactive” in each case. In addition, the result in [15] was inactive.

Regarding `CCCC(C)(COC(N)=O)COC(=O)NC(C)C` (centres undefined), the Potency result in experiment [17], in [3], in [4], in experiment [5], in experiment [6] and in experiment [7] was “inactive” throughout. Also, the Potency result in experiment [8], in experiment [9], in experiment [10], in experiment [11], in experiment [14] and in experiment [16] was “inactive” throughout. For the same molecule, the call in [18] and in experiment [15] was inactive.

On to `CCC1(CC)C(=O)NC(=O)NC1=O`, for which the Potency entry in [1], in experiment [3], in experiment [4], in experiment [5], in [6] and in experiment [7] was “inactive” in each case. In addition, the Potency entry in experiment [8], in experiment [9], in experiment [19], in experiment [20], in experiment [10] and in experiment [11] was “inactive” each time. Also, the Potency result in [13] and in [14] was “inactive” each time. For the same molecule, the molecule was called inactive in [18].

For the molecule `CCCCC1C(=O)NC(=O)N(C2CCCCC2)C1=O` (centres undefined), the Potency entry in experiment [17], in experiment [3], in experiment [4], in experiment [5], in experiment [6] and in [7] was “inactive” each time. Also, the Potency entry in [9], in experiment [20], in experiment [10], in [11], in experiment [13] and in [14] was “inactive” throughout. The outcome in experiment [18] was inactive.

`CCCC1CCCCN1` (centres undefined): the Potency entry in [17], in [3], in experiment [4], in experiment [5], in experiment [6] and in experiment [7] was “inactive” each time. Also, the Potency entry in experiment [8], in experiment [9], in experiment [10], in experiment [11], in [14] and in [16] was “inactive” in each case. Besides, the result in experiment [18] and in experiment [15] was inactive.

As for `CCCSP(=S)(OCC)Oc1ccc(SC)cc1` (centres undefined), the Potency entry in [17], in [3], in experiment [4], in experiment [5], in [6] and in experiment [7] was “inactive” each time. In addition, the Potency entry in [20], in experiment [10], in [11], in experiment [13], in [14] and in [16] was “inactive” throughout. Besides, the Potency in experiment [9] is 61.1 µM (active). The molecule was called inactive in experiment [15].

`NP(N)(=O)NC(=O)c1ccc(F)cc1`: the Potency result in experiment [1], in experiment [2], in experiment [3], in [4], in experiment [6] and in experiment [7] was “inactive” in each case. Further, the Potency result in experiment [8], in experiment [9], in experiment [19], in experiment [20], in experiment [10] and in [11] was “inactive” in each case. Further, the Potency entry in experiment [12], in [13], in [14] and in experiment [16] was “inactive” each time. Besides, the outcome in experiment [18] and in [15] was inactive.
